29 molecules from PubChem BioAssay (Tox21) can be followed below.

The target of assay [1] is Cytochrome P450 2D6 (Homo sapiens) (UniProt P10635). Put plainly: Cytochrome P450 Family 2 Subfamily D Member 6 (CYP2D6) small molecule antagonists: luciferase reporter qHTS assay (AID 1671196). Also: nearly all actives have a fitted effect of over 50% in size. As to activity change, negative = inhibition: series mostly up to about 120 µM. Put shortly: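 P450-Glo format: CYP2D6 converts a proluciferin substrate to luciferin in an NADPH-driven reaction lasting 1 h at room temperature. Light output, proportional to CYP2D6 activity, reflects interference by test chemicals.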
Sequence of Cytochrome P450 2D6 (Homo sapiens) (P10635 whole entry, looked up): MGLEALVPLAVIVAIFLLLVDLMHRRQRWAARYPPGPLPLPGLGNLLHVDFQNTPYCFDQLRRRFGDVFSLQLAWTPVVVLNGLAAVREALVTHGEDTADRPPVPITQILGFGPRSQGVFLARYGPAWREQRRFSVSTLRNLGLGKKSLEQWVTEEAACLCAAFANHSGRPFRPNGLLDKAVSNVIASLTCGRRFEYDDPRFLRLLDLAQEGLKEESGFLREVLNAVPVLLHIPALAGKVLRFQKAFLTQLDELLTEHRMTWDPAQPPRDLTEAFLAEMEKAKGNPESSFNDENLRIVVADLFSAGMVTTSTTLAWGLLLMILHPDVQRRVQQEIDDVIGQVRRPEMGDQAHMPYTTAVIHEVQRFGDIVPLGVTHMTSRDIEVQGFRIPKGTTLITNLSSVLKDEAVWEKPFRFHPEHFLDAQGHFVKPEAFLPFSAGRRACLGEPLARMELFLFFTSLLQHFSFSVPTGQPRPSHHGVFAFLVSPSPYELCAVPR

The target in assay [2] is Cytochrome P450 2C19 (Homo sapiens) (UniProt P33261). Description: Cytochrome P450 Family 2 Subfamily C Member 19 (CYP2C19) small molecule antagonists: luciferase reporter qHTS assay (AID 1671197). Also: nearly all actives have a fitted effect of over 65% in size. As to activity change, negative = inhibition: series mostly up to about 120 µM. A digest of the protocol: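 Quantitative high-throughput screen of the Tox21 library using CYP2C19 with proluciferin substrate. Reaction: NADPH regeneration, 37C, 1 h, after 10 min compound preincubation at room temperature. Readout: luminescence.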
Sequence of Cytochrome P450 2C19 (Homo sapiens) (P33261 whole entry, looked up): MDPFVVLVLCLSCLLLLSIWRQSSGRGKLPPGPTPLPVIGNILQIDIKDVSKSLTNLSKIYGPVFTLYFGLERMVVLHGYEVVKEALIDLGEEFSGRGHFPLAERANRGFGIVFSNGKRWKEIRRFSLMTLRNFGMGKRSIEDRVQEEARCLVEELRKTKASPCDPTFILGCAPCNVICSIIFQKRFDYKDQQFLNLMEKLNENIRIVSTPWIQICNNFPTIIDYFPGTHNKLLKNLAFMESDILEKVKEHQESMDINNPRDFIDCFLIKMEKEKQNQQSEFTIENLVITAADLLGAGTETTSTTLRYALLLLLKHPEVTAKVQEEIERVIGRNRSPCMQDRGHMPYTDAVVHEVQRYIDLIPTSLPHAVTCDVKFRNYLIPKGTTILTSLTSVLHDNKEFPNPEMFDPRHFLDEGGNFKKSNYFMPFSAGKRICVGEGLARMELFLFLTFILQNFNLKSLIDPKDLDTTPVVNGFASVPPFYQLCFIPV
In general terms: A reporter such as luciferase makes a cellular process visible.

Assay [3] has as its target Cytochrome P450 2C9 (Homo sapiens) (UniProt P11712). Description: Cytochrome P450 Family 2 Subfamily C Member 9 (CYP2C9) small molecule antagonists: luciferase reporter qHTS assay (AID 1671198). Also: nearly all actives have a fitted effect of over 50% in size. As to activity change, negative = inhibition: series mostly up to about 120 µM. A digest of the protocol:
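P450-Glo proluciferin substrate with CYP2C9 enzyme; 10 min RT preincubation, then NADPH regeneration 1 h at 37C; luciferin detection reagent 20 min RT, luminescence in relative luminescence units.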

For assay [4], the target named is Cytochrome P450 1A2 (Homo sapiens) (UniProt P05177). Put plainly: Cytochrome P450 Family 1 Subfamily A Member 2 (CYP1A2) small molecule antagonists: luciferase reporter qHTS assay (AID 1671199). Also: nearly all actives have a fitted effect of over 50% in size. As to activity change, negative = inhibition: series mostly up to about 120 µM. Put shortly:
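Inhibition of CYP1A2 conversion of proluciferin to luciferin, detected by luminescence. Reaction run 1 h at room temperature with NADPH regeneration after brief compound preincubation.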

In assay [5] the target is Voltage-gated inwardly rectifying potassium channel KCNH2 (Homo sapiens) (UniProt Q12809). Description: Human Ether-a-go-go-Related Gene (hERG) channel small molecule antagonists: fluorescence cell-based qHTS assay (AID 1671200). Also: nearly all actives have a fitted effect of over 50% in size.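 As to activity change, negative = inhibition: hERG-expressing U2OS cells given a thallium stimulus after FluxOR II dye loading; series mostly up to about 77 µM.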 Put shortly:
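Cell line hERG-U2OS; dye FluxOR II, 1 h RT dark; Tl+ stimulus; ex 480/em 540 nm, read each second for 2 min.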
A general note: Block of hERG is tested as a sign of cardiac risk.

The target in assay [6] is Cytochrome P450 3A4 (Homo sapiens) (UniProt P08684). Put plainly: Cytochrome P450 Family 3 Subfamily A Member 4 (CYP3A4) small molecule antagonists: luciferase reporter qHTS assay (AID 1671201). Also: nearly all actives have a fitted effect of over 50% in size. As to activity change, negative = inhibition: series mostly up to about 120 µM. A digest of the protocol:
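Room-temperature assay throughout: 10 min compound–enzyme/substrate preincubation, 1 h reaction after NADPH regeneration solution, 20 min detection. Luciferin formed from proluciferin substrate is quantified by luminescence.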

Inconclusive results are not listed. Values without a mark were called inactive. The source made the active and inactive calls. Calls follow the shape of the dose curve; as a rule, active = well fitted curve in the direction sought with a large enough effect in the repeat runs; inconclusive = weak or mixed curves; inactive = no such curve, though single readings can be large; an effect the other way counts as inactive or inconclusive.
% is scaled to controls: 0 for no effect and ±100 for the full control effect; potency is read from the fitted curve at half-maximal effect.

Sequence of Cytochrome P450 1A2 (Homo sapiens) (P05177 whole entry, looked up): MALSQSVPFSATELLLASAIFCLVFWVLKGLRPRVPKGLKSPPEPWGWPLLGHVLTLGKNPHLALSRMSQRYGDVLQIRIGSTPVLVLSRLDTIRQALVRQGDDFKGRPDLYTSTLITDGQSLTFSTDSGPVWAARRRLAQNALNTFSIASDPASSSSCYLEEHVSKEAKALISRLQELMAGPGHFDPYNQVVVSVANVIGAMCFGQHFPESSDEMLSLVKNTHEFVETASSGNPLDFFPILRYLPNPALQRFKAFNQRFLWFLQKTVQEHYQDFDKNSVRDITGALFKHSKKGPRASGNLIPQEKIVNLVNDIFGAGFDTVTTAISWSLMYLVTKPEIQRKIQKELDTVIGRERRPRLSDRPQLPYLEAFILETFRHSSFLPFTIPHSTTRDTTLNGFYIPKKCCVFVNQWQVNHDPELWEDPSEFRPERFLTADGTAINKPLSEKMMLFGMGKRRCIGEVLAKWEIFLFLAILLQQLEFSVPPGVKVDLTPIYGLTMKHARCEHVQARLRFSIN
Sequence of Voltage-gated inwardly rectifying potassium channel KCNH2 (Homo sapiens) (Q12809 whole entry, looked up): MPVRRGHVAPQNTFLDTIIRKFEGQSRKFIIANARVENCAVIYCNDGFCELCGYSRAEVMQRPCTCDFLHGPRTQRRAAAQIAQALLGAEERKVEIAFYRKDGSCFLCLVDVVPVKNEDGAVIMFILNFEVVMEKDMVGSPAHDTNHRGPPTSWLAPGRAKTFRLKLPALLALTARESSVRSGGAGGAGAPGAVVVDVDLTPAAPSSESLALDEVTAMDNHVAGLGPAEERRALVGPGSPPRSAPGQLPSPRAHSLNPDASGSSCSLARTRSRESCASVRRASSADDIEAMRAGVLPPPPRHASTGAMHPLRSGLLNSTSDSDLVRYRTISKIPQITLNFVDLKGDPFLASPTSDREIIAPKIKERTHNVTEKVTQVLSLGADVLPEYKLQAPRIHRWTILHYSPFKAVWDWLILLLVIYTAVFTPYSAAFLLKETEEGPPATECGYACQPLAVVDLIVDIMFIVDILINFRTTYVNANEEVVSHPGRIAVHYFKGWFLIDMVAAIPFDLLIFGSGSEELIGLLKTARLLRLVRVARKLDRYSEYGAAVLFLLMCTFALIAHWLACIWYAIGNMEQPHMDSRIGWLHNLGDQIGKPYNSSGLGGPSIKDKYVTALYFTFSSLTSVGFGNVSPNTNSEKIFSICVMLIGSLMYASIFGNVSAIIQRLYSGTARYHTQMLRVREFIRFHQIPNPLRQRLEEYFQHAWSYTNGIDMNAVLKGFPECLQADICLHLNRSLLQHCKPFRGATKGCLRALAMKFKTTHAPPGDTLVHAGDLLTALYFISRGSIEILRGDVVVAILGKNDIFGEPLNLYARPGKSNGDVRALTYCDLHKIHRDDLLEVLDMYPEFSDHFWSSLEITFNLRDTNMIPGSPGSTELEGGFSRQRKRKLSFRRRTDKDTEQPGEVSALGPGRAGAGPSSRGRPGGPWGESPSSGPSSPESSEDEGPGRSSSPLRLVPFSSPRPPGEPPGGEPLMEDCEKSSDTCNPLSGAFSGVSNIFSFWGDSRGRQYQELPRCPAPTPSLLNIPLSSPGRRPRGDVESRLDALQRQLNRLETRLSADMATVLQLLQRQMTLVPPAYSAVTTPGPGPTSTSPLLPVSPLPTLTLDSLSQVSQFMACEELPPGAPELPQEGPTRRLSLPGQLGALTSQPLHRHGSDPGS
Sequence of Cytochrome P450 2C9 (Homo sapiens) (P11712 whole entry, looked up): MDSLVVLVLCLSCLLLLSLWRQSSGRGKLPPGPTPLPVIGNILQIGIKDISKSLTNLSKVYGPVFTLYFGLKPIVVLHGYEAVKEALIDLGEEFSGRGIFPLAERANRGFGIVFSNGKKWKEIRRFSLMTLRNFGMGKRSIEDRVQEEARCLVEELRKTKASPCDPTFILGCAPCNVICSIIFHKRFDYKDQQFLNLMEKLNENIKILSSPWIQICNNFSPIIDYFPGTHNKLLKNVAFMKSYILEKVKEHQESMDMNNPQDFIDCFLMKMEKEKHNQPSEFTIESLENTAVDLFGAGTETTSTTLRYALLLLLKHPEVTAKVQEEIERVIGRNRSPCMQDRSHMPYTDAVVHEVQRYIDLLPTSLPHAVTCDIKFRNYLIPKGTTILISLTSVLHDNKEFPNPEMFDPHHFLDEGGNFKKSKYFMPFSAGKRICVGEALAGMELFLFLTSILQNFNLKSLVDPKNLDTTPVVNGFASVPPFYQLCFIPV
Sequence of Cytochrome P450 3A4 (Homo sapiens) (P08684 whole entry, looked up): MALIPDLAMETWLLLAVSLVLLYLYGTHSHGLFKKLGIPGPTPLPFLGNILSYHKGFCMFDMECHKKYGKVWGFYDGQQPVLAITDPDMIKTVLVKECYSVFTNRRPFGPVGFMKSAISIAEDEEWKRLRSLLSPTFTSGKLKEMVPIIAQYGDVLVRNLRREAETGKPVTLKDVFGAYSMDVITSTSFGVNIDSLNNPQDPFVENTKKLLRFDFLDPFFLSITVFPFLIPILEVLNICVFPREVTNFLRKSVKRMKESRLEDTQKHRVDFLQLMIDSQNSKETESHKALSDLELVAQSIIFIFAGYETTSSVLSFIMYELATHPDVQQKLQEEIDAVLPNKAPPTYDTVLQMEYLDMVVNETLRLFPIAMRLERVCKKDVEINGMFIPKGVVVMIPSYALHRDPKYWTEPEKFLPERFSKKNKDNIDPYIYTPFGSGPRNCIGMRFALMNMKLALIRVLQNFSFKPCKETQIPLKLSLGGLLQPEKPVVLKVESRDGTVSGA

As to `O=C1OC(=O)c2ccccc21`, the Potency entry in assay [1], in assay [2], in assay [3], in assay [4], in assay [5] and in assay [6] was “inactive” throughout.

On to `SCCSCCS`, for which the Potency entry in assay [1], in assay [2], in assay [3], in assay [4], in assay [5] and in assay [6] was “inactive” throughout.

Consider `C=CCCCCCCCCCCC`, for which the activity change, negative = inhibition was -22.8% [at 10.5 µM] in assay [1]; 11.6% [at 10.5 µM] in assay [2]; -1.77% [at 10.5 µM] in assay [3]; -6.04% [at 10.5 µM] in assay [4]; 6.79% [at 6.97 µM] in assay [5]; 4% [at 10.5 µM] in assay [6].

`O=S(=O)(O)SSS(=O)(=O)O`: the Potency entry in assay [1], in assay [5] and in assay [6] was “inactive” in each case. The Potency in assay [2] is 35.6 µM (active); in assay [3], 71 µM (active); in assay [4], 44.8 µM (active).

For `C1=CCC(c2ccccc2)CC1` (configuration not stated), the Potency entry in assay [1], in assay [2], in assay [3], in assay [5] and in assay [6] was “inactive” each time.

Consider `CCCCC[Si](OCC)(OCC)OCC`, for which the Potency result in assay [1] and in assay [5] was “inactive” in each case. Moreover, the Potency was 25.2 µM (active) in assay [2], 31.7 µM (active) in assay [3] and 12.6 µM (active) in assay [6].

As for `Cc1ccc(C(=O)C(=O)O)cc1C`, the Potency result in assay [1], in assay [2], in assay [3], in assay [5] and in assay [6] was “inactive” each time. The Potency in assay [4] was 30.9 µM (active).

Turning to `C[CH2][Ge]([Cl])([CH2]C)[CH2]C`, the Potency result in assay [1], in assay [2], in assay [3], in assay [4], in assay [5] and in assay [6] was “inactive” each time.

Regarding `Cc1ccccc1C`, the Potency entry in assay [1], in assay [3], in assay [5] and in assay [6] was “inactive” in each case. Further, the Potency in assay [2] was 81.7 µM (active).

With `O=C1NC2NC(=O)NC2N1` (configuration not stated), the Potency result in assay [1], in assay [2], in assay [3], in assay [5] and in assay [6] was “inactive” each time. Also, the Potency in assay [4] is 35.6 µM (active).

Regarding `NC(Cc1c[nH]c2ccccc12)C(=O)O` (configuration not stated), the Potency in assay [1] was 17.5 µM (active); in assay [2] it was 24.7 µM (active); in assay [3], 31.1 µM (active). Further, the Potency entry in assay [5] was “inactive”.

Regarding `Nc1ccnc(=O)[nH]1`, the Potency result in assay [1], in assay [2], in assay [3], in assay [4], in assay [5] and in assay [6] was “inactive” in each case.

As to `O=S(=O)(O)CCO`, the Potency result in assay [1], in assay [2], in assay [3], in assay [5] and in assay [6] was “inactive” each time.

Take `Cc1cccc(NC(=S)N(C)C)c1`: the Potency entry in assay [1], in assay [3], in assay [5] and in assay [6] was “inactive” in each case. Besides, the Potency was 79.6 µM (active) in assay [2] and 35.6 µM (active) in assay [4].

On to `CC(C)SCc1ccco1`, for which the Potency result in assay [1], in assay [2], in assay [3], in assay [4], in assay [5] and in assay [6] was “inactive” each time.

In the case of `N#CCCOCCOCCC#N`, the Potency entry in assay [1], in assay [2], in assay [3], in assay [5] and in assay [6] was “inactive” throughout. For the same molecule, the Potency in assay [4] was 39.9 µM (active).

As to `CCCCOC(=O)C(C)OC(=O)CCC` (configuration not stated), the Potency entry in assay [1], in assay [2], in assay [3], in assay [4], in assay [5] and in assay [6] was “inactive” in each case.

For the molecule `CCCCC(=O)N(C)C`, the Potency result in assay [1], in assay [2], in assay [3], in assay [4], in assay [5] and in assay [6] was “inactive” throughout.

For `CCN1CN(CC)CN(CC)C1`, the Potency entry in assay [1], in assay [2], in assay [3], in assay [4], in assay [5] and in assay [6] was “inactive” throughout.

For the molecule `CC(=O)OC[C@H]1O[C@@H](OC(C)=O)[C@H](OC(C)=O)[C@@H]1OC(C)=O`, the Potency result in assay [1], in assay [2], in assay [3], in assay [4], in assay [5] and in assay [6] was “inactive” throughout.

As for `CCC(=O)c1ccc(O)cc1`, the Potency result in assay [1], in assay [2], in assay [3], in assay [5] and in assay [6] was “inactive” each time.

With `CO[Si](CCCCl)(OC)OC`, the Potency in assay [1] is 31.2 µM (active); in assay [2], 39.3 µM (active); in assay [3] it was 39.3 µM (active); in assay [6], 3.51 µM (active). Moreover, the Potency result in assay [4] and in assay [5] was “inactive” in each case.

On to `CCCCCCCCCCCCCCCCI`, for which the activity change, negative = inhibition in assay [1] is -2.1% [at 23.6 µM]; in assay [2], -28.1% [at 23.6 µM]; in assay [3], -1.09% [at 23.6 µM]; in assay [4], -13.6% [at 23.6 µM]; in assay [5], 0.683% [at 15.8 µM]; in assay [6], -0.102% [at 23.6 µM].

In the case of `C=CCOc1cc(Cl)ccc1C(=O)NCCN(CC)CC`, the Potency was 0.275 µM (active) in assay [1]; 6.92 µM (active) in assay [2]; 2.57 µM (active) in assay [4]; 9.52 µM (active) in assay [5]; 17.4 µM (active) in assay [6]. In addition, in assay [3], the Potency entry was “inactive”.

As for `Cc1cc(C)cc([N+](=O)[O-])c1`, the Potency result in assay [1], in assay [2], in assay [3], in assay [4], in assay [5] and in assay [6] was “inactive” throughout.

`O=C1OC(=O)c2cc(Oc3ccc4c(c3)C(=O)OC4=O)ccc21`: the Potency result in assay [1], in assay [2], in assay [3], in assay [4], in assay [5] and in assay [6] was “inactive” in each case.

For the molecule `CN(C)CCOCCN(C)CCO`, the Potency in assay [1] is 20 µM (active). For the same molecule, the Potency result in assay [2], in assay [3], in assay [4], in assay [5] and in assay [6] was “inactive” throughout.

As to `COc1cccc2sc(N)nc12`, the Potency was 11.3 µM (active) in assay [1], 56.7 µM (active) in assay [2], 22.6 µM (active) in assay [4] and 10.1 µM (active) in assay [6]. Besides, the Potency entry in assay [3] and in assay [5] was “inactive” each time.

For `CCCCCN(CCCOC)C(=O)C(CCC(=O)O)NC(=O)c1ccc(Cl)c(Cl)c1` (configuration not stated), the Potency entry in assay [1], in assay [2], in assay [5] and in assay [6] was “inactive” throughout. The Potency in assay [3] was 13.8 µM (active); in assay [4] it was 30.9 µM (active).
